Reference: PubChem BioAssay
Active and inactive are the calls of the source.

Columns and labels:
[1] = tested on: Plasmodium falciparum Sir2 (PF13_0152, Sir2A); assay: Plasmodium falciparum Sir2A binding compounds – biochemical, small-molecule microarray, 635 nm fluorescence, primary screen (AID 1098); settings: fluorescence 635 nm, higher = more signal;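 note: score merges spot fluorescence intensity with its signal-to-noise ratio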
[2] = probe aDKK1 binding to arrayed compounds – biochemical, biotinylated probe, 635/667 nm fluorescence, primary screen (AID 1099); settings: small-molecule microarray, higher = more signal;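 note: score merges 667nm spot fluorescence with signal to noise across triplicate slides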
[3] = probe aCHRDL2 binding to arrayed compounds – biochemical, biotinylated probe, 635/667 nm fluorescence, primary screen (AID 1100); settings: small-molecule microarray, higher = more signal
[4] = change in splice reporter luminescence, either direction, cell-based, HEK293, spliceosome inhibition project, primary screen (AID 1101); settings: HEK293 splicing luciferase reporter, 24 h, higher = more signal, called active from +8 up or from −8 down;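 note: HEK293 cells carrying a splicing-competent luciferase reporter gene; test concentration not given here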
[5] = target: Fibroblast growth factor 10 (Homo sapiens) (UniProt O15520); assay: compounds binding fibroblast growth factor 10 – biochemical, small-molecule microarray, 635 nm fluorescence, primary screen (AID 1102); settings: FGF10 binding, fluorescence 635 nm, higher = more signal
Fibroblast growth factor 10 (Homo sapiens), sequence (O15520 whole entry, looked up): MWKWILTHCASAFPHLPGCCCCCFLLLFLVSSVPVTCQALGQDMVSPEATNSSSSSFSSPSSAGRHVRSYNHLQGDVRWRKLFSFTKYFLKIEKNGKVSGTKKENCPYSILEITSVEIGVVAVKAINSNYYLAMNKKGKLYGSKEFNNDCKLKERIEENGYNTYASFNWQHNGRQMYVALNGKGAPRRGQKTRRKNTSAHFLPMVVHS

[6] = tested on: glycogen synthase kinase-3 (GSK3A per assay name; protocol says GSK3B); assay: compounds binding glycogen synthase kinase-3 – biochemical, small-molecule microarray, 635 nm fluorescence, GSK3A, primary screen (AID 1103); settings: fluorescence 635 nm, higher = more signal; note: the record names both GSK3A and GSK3B
[7] = target: Epidermal growth factor receptor (Homo sapiens) (UniProt P00533); assay: compounds binding epidermal growth factor receptor – biochemical, small-molecule microarray, 635 nm fluorescence, primary screen (AID 1104); settings: EGFR binding, higher = more signal;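 note: score merges 667 nm emission intensity with spot signal to noise over triplicate slides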
Epidermal growth factor receptor (Homo sapiens), sequence (P00533 whole entry, looked up): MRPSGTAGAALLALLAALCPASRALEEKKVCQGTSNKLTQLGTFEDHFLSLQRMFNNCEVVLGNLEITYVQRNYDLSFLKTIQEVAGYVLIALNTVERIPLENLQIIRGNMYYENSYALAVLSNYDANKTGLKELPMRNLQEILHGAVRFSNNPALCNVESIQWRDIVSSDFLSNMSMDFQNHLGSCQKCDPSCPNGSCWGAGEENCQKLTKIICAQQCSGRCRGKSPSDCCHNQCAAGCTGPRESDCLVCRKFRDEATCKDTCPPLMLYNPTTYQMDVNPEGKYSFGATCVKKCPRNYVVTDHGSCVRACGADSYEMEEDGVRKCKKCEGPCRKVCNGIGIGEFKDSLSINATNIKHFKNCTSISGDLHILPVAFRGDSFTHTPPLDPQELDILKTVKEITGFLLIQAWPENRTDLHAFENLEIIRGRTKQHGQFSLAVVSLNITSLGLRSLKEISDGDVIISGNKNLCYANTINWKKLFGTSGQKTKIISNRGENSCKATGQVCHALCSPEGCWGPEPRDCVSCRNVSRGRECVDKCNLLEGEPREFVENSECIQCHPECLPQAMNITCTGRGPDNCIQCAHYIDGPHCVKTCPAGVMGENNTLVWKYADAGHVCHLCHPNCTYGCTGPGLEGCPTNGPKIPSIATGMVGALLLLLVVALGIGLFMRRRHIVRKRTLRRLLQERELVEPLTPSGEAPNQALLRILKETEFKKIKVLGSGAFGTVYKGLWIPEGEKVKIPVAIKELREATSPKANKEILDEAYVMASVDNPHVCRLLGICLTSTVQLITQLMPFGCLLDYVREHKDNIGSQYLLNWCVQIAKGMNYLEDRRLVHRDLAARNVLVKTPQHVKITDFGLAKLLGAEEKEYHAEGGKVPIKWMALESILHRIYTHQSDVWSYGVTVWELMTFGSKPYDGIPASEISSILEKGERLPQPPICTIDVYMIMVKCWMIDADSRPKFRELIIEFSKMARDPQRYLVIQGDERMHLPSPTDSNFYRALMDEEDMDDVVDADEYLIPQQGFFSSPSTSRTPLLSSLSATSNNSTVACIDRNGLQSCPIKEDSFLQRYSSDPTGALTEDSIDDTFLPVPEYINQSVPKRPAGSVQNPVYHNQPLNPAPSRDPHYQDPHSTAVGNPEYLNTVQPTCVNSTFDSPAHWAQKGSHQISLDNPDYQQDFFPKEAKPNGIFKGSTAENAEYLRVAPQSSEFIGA

[8] = target: Follistatin-related protein 3 (Homo sapiens) (UniProt O95633); assay: compounds binding follistatin-related protein 3 – biochemical, small-molecule microarray, 635 nm fluorescence, primary screen (AID 1105); settings: FSTL3 binding, higher = more signal;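 note: score merges emission near 667 nm and signal to noise per printed spot across three slides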
Follistatin-related protein 3 (Homo sapiens), sequence (O95633 whole entry, looked up): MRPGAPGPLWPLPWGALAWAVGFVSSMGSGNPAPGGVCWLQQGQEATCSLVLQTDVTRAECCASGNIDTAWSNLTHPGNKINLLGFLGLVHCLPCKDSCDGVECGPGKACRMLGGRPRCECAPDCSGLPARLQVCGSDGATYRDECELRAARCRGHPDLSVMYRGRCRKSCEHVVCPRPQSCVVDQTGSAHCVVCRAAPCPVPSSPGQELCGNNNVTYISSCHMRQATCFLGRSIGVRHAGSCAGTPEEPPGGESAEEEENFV

[9] = target: Dickkopf-related protein 1 (Homo sapiens) (UniProt O94907); assay: small molecules binding DKK1 protein – biochemical, small-molecule microarray, 635 nm fluorescence scan, primary screen (AID 1106); settings: higher = more signal;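 note: score merges emission near 667 nm with signal to noise over three replicate slides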
Dickkopf-related protein 1 (Homo sapiens), sequence (O94907 whole entry, looked up): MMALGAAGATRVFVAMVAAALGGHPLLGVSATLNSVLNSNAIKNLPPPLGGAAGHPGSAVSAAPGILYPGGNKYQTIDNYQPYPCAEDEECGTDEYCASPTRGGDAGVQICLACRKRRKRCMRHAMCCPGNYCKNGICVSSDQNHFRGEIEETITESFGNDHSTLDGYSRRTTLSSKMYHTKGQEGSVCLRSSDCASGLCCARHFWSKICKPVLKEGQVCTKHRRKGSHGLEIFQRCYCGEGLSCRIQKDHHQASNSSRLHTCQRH

[10] = tested on: Inhibin beta A chain (activin A); assay: small molecules binding activin A – biochemical, small-molecule microarray, 635 nm fluorescence scan, primary screen (AID 1107); settings: INHBA, higher = more signal;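 note: mouse activin A protein probed at 4.33 µg/mL on printed slides; score merges bound-protein fluorescence near 667 nm with spot signal-to-noise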
[11] = tested on: Human papillomavirus type 1a protein E7 (residues 44-93); assay: small molecules binding HPV E7 44-93 – biochemical, small-molecule microarray, residues 44-93, 635 nm fluorescence, primary screen (AID 1108); settings: fluorescence 635 nm, higher = more signal;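 note: E7 fragment applied at 1 µg/mL in TBST for 1 h at 4 C; score combines spot fluorescence with its signal to noise ratio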
[12] = hepatitis C replication reporter changes, two-sided – Huh7 cells, luciferase reporter, HCV replication inhibitor project, primary screen (AID 1109); settings: Huh7 HCV replicon luciferase reporter, 48 h; higher = more signal;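 note: huh7 hepatoma cells harbouring a luciferase neomycin HCV replicon reporter; luciferase luminescence as measure of HCV replicon replication; test concentration not given here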
[13] = target: Left-right determination factor 2 (Homo sapiens) (UniProt O00292); assay: small molecules binding LEFTY2 protein – biochemical, small-molecule microarray, 635 nm fluorescence scan, primary screen (AID 1110); settings: higher = more signal
Left-right determination factor 2 (Homo sapiens), sequence (O00292 whole entry, looked up): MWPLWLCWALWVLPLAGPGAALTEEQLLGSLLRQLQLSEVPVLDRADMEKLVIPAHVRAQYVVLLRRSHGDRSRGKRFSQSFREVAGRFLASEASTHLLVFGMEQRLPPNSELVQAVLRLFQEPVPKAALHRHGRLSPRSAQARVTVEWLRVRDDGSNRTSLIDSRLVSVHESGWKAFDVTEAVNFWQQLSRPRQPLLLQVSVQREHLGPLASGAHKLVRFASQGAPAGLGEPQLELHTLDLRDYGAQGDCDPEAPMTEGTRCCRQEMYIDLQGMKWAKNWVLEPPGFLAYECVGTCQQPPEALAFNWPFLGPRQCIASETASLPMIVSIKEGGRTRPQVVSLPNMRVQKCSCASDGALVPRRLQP

[14] = target: Calmodulin-1 (Homo sapiens) (UniProt P0DP23); assay: small molecules binding calmodulin-1 with EGTA – biochemical, small-molecule microarray, Cy5-labelled CALM1, profiling panel (AID 1111); settings: Cy5-CALM1 binding fluorescence, higher = more signal;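 note: labelled calmodulin applied in Tris saline Tween buffer holding calcium plus EGTA and DTT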
[15] = target: Calmodulin-1 (Homo sapiens) (UniProt P0DP23); assay: small molecules binding Ca-loaded calmodulin-1 – biochemical, small-molecule microarray, Cy5-labelled CALM1, plus calcium, artefact control for SMM control-protein annotation, profiling panel (AID 1112); settings: Cy5-CALM1 binding fluorescence, higher = more signal;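 note: score merges spot fluorescence with signal to noise from triplicate slides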
[16] = probe aWnt5a binding to arrayed compounds – biochemical, biotinylated probe, 635/667 nm fluorescence, primary screen (AID 1113); settings: small-molecule microarray, higher = more signal;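 note: score merges 667 nm fluorescence intensity with signal-to-noise per printed feature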
[17] = probe aShh binding to arrayed compounds – biochemical, biotinylated probe, 635/667 nm fluorescence, primary screen (AID 1114); settings: small-molecule microarray, higher = more signal;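 note: probe is biotin-labelled aShh protein from a stem cell growth factor screen; measures binding of labelled protein to compounds printed on the slide; score merges feature fluorescence at 667 nm with signal-to-noise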
[18] = probe aNog binding to arrayed compounds – biochemical, biotinylated probe, 635/667 nm fluorescence, primary screen (AID 1115); settings: small-molecule microarray, higher = more signal;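 note: probe is biotinylated aNog protein used at 0.15 µg/mL for 1 h at 4 C; z-score combines 667 nm fluorescence of each spot with its signal to noise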
[19] = target: Torsin-1A-interacting protein 1 (Homo sapiens) (UniProt Q5JTV8); assay: compound microarray binding of lysate hLAP1 – cell lysate, small-molecule microarray, COS7 lysate, 635/667 nm fluorescence, primary screen (AID 1116); settings: 635 nm fluorescence, higher = more signal
Torsin-1A-interacting protein 1 (Homo sapiens), sequence (Q5JTV8 whole entry, looked up): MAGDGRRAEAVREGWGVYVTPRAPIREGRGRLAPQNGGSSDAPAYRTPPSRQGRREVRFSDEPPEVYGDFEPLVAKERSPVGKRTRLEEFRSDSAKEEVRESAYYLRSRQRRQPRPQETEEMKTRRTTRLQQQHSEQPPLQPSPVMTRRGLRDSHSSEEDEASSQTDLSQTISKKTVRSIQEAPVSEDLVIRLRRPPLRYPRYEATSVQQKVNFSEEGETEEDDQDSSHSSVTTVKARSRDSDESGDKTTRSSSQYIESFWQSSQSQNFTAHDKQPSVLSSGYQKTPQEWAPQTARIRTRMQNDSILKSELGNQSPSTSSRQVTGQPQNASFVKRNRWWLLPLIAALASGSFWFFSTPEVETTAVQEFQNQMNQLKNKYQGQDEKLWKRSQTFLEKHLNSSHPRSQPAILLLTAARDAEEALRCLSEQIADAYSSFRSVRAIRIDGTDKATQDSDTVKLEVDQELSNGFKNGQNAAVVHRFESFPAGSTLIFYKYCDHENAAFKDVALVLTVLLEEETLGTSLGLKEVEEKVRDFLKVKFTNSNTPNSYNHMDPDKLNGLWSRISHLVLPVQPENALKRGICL

[20] = target: Alpha-bungarotoxin (Bungarus multicinctus) (UniProt P60615); assay: compounds binding labelled alpha-BTX control protein – biochemical, small-molecule microarray, Alexa647 label, 635/667 nm fluorescence, artefact control for SMM control protein annotation, profiling panel (AID 1117); settings: alpha-BTX-A647 binding fluorescence, higher = more signal
Alpha-bungarotoxin (Bungarus multicinctus), sequence (P60615 whole entry, looked up): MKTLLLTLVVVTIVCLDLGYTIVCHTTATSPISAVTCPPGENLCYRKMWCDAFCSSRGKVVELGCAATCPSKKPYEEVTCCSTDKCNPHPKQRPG

Structure (SMILES) | composite z-score [1] | composite z-score [2] | composite z-score [3] | z-score [4] | composite z-score [5] | composite z-score [6] | composite z-score [7] | composite z-score [8] | composite z-score [9] | composite z-score [10] | composite z-score [11] | z-score [12] | composite z-score [13] | composite z-score [14] | composite z-score [15] | composite z-score [16] | composite z-score [17] | composite z-score [18] | composite z-score [19] | composite z-score [20]
O=C(CS)NCCCCCCNC(=O)[C@H]1C[C@H]2C(=O)N[C@@H](Cc3ccccc3)C(=O)N2[C@H]1c1ccc(O)cc1 | 1.67 | -0.249 | -0.0488 | -0.239 (inactive) | 1.39 | 0.992 | 0.0478 | 0.333 | 0.75 | -0.95 | 1.39 | -0.53 | 0.656 | -0.123 | -0.426 | -0.1 | -0.339 | -0.493 | 0.0397 | 0.329
CC(C)(C)OC(=O)CC[C@@]1(C(=O)NCc2ccccc2)N=C(c2ccc(OCCCO)cc2)O[C@@H]1c1ccccc1N=[N+]=[N-] | 0.71 | 1.03 | 1.29 | -1.18 (inactive) | 1.39 | 1.18 | 0.373 | 1.26 | 0.0295 | 0.795 | 0.912 | -0.339 | 0.529 | 1.15 | 0.493 | 0.112 | 0.232 | 1.9 | 0.899 | 2.1
COc1ccc(CCNC(=O)[C@@H]2c3ccccc3C(=O)N(Cc3cc(C(F)(F)F)cc(C(F)(F)F)c3)[C@H]2c2ccc(CO)cc2)cc1 | 1.1 | 0.0172 | 0.716 | -0.082 (inactive) | 0.0696 | -0.331 | -0.358 | -0.272 | -0.594 | -0.167 | 0.867 | -1.06 | -0.31 | 0.0713 | -0.935 | -0.141 | -0.147 | -0.273 | 0.338 | 0.795
